Experimental findings from PubChem BioAssay (NCATS) are described below.

Assay [1] in a line: P-glycoprotein substrates identified in KB-8-5-11 adenocarcinoma cell line, qHTS therapeutic library screen (AID 1346987). Note: nearly all actives have a fitted effect of over 65% in size. Note: potency is the fitted concentration of half-maximal effect. A digest of the protocol:
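KB-8-5-11: colchicine-selected sub-line of KB-3-1 over-expressing P-gp; assay medium lacked colchicine. 72 h drug exposure at 37 degree C, CellTiter-Glo.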

For assay [2], the system named is Zika virus NS2B-NS3 protease (unlinked complex). In words: Primary screen GU Rhodamine qHTS for Zika virus inhibitors: Unlinked NS2B-NS3 protease assay (AID 1347159). For activity change, negative = inhibition: % is set by controls: 0 for no effect and ±100 for the full control effect. Note: nearly all actives have a fitted effect of over 60% in size. Note: potency is the fitted concentration of half-maximal effect. A digest of the protocol:
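Compounds, tested up to 114 microM, were incubated for 15 minutes with 25 nM unlinked NS2B-NS3 protease at pH 8.0. Cleavage of 1.5 microM Rhodamine110 substrate was then followed by fluorescence for 15 minutes.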
(Quantitative high-throughput screening tests each substance at several concentrations.)

Assay [3] can be described thus: Primary redox qHTS assay for identification of artifact compounds. (AID 1845223).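 Note: 0% = DMSO and 100% = reference compound.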 In outline: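 Amplex Red (25 uM) and HRP (250 mU/mL) in HBSS, with compounds for 15 min, then 250 uM DTT for 30 min, room temperature, dark. Fluorescence 525/598 nm read; normalized to DMSO and 10 uM DA3003; Hill fit.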
For a further assay, the system named is KB-3-1. In words: Cytotoxic Profiling of Annotated Libraries Using Quantitative High-Throughput Screening (AID 1296008). For max response: % is set by controls: 0 for no effect and ±100 for the full control effect. Note: nearly all actives have a fitted effect of over 60% in size. Note: potency is the fitted concentration of half-maximal effect. To be noted: Five cell lines viability, CellTiter-Glo ATP luminescence, 48-72 h; max response: stronger effect = lower value. A digest of the protocol: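 Cells exposed to compounds for 48 or 72 hr at 37 degrees Celsius. Viability read as ATP-coupled luminescence with CellTiter-Glo after 10 min at room temperature.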

A further assay concerns SKOV3. In words: Primary qHTS to identify gynecologic anti-cancer compounds using libraries of approved drugs and bioactive compounds (AID 1345084). Note: nearly all actives have a fitted effect of over 55% in size. Note: potency is the fitted concentration of half-maximal effect. To be noted: Gynecologic cancer cell panel viability, ATPlite luminescence, 48 h; series mostly up to 57.5 µM. In outline: (§1)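 Cell viability after 48 h drug treatment, ATPlite luminescence readout; five doses.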
Assay [4] is described as follows: Primary qHTS for inhibitors of nuclear receptor binding SET domain protein 2 (NSD2) in an RCH-ACV wild type WT cells (2C) (AID 1645877). Note: nearly all actives have a fitted effect of over 70% in size. Note: potency is the fitted concentration of half-maximal effect.
The nature of assay [5]: P-glycoprotein substrates identified in KB-3-1 adenocarcinoma cell line, qHTS therapeutic library screen (AID 1346986). Note: nearly all actives have a fitted effect of over 60% in size.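 Note: potency is the fitted concentration of half-maximal effect; potency is for cytotoxicity meaning loss of cell viability.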 A digest of the protocol: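 Compounds were tested in dose-response against KB-3-1 and KB-8-5-11 cells at 37 degree C for 72 h, and viability was measured by luminescence. AC50 values came from curve fitting with class-based activity calls.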
The nature of assay [6]: Cytotoxicity counterscreen for inhibitors of SARS-CoV-2 cell entry (AID 1645845; calls by dose curve; note: % is set by controls: 0 for no effect and ±100 for the full control effect; nearly all actives have a fitted effect of over 50% in size). A digest of the protocol:
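HEK293-ACE2 cells (Expi293F stably expressing human ACE2) seeded overnight, then compound for 1 h plus 48 h at 37C. Viability as ATP content by luminescence; normalized to wells with cells and media-only wells.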
A general note: A counterscreen serves to expose hits that act by an unwanted route or on another target.

A short description of assay [7]: Primary qHTS to identify inhibitors of SARS-CoV-2 cell entry (AID 1645846; calls by dose curve; note: potency is the fitted concentration of half-maximal effect; nearly all actives have a fitted effect of over 45% in size). To be noted: activity change, negative = inhibition: at 57.1 µM (top of the series) unless noted. In outline: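 Entry measured by luciferase signal 48 h after adding SARS-CoV-2-S pseudotyped MLV particles to HEK293-ACE2 cells preincubated 1 h with compounds. Normalisation: bald particles and spike particles.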

The nature of assay [8]: qHTS drug screen for cell cycle checkpoint inhibitors in PARPi-resistant BRCA-mutant ovarian cancer cell lines. (AID 1963452; calls by dose curve). The conditions noted are these: PEO1/OlaR viability, CellTiter-Glo luminescence, 96 h, stronger effect = lower value. In outline:
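PEO1, PEO4 and PEO1/OlaR ovarian cancer cells, 600 per well, exposed 96 h at 37C to a dilution series. Viability read by CellTiter-Glo luminescence, normalized to DMSO and empty wells; activity summarized as Z-AUC.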

The test system of the next assay is CAOV3. As to the kind of experiment: Primary qHTS to identify gynecologic anti-cancer compounds using libraries of approved drugs and bioactive compounds (AID 1345084). Note: nearly all actives have a fitted effect of over 55% in size. Note: potency is the fitted concentration of half-maximal effect. The conditions noted are these: Gynecologic cancer cell panel viability, ATPlite luminescence, 48 h; series mostly up to 57.5 µM. A digest of the protocol:
as §1

The subject of another assay is HeLa. The assay is described as above. The conditions noted are these: Gynecologic cancer cell panel viability, ATPlite luminescence, 48 h; series mostly up to 57.5 µM. In outline:
as §1
In general terms: ATP-based viability assays read luminescence as a measure of living cells.

The subject of another assay is JEG-3. The assay is described as above. The conditions noted are these: Gynecologic cancer cell panel viability, ATPlite luminescence, 48 h; series mostly up to 57.5 µM. A digest of the protocol:
as §1

For another assay, the system named is HACAT. In words: qHTS assay to identify novel small-molecules to repurpose for Merkel cell carcinoma treatment (AID 1296009). Note: nearly all actives have a fitted effect of over 60% in size. To be noted: MCC and control cell lines, CellTiter-Glo viability, 72 h; at 44.8 µM (top of the series) unless noted. A digest of the protocol: (§2)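 Cells were incubated with compound for 72 hr at 37 degree celsius before CellTiter-Glo addition. Luminescence was normalized with no-cell wells as full cytotoxicity and DMSO as baseline.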

The next assay concerns NIH3T3. Described as above. The conditions noted are these: MCC and control cell lines, CellTiter-Glo viability, 72 h; at 44.8 µM (top of the series) unless noted. In outline: as §2
The next assay relates to CRL-7250. The description is as above. The conditions noted are these: MCC and control cell lines, CellTiter-Glo viability, 72 h; series mostly up to 92 µM. A digest of the protocol: as §2
The target in assay [9] is Cytochrome P450 2D6 (Homo sapiens) (UniProt P10635). As to the kind of experiment: Cytochrome P450 family 2 subfamily D member 6 (CYP2D6) small molecule antagonists: luciferase biochemical (cell-free) qHTS assay (AID 1645840; active = well fitted curve in the direction sought with a large enough effect in the repeat runs; an effect the other way counts as inactive or inconclusive; note: potency is the fitted concentration of half-maximal effect; nearly all actives have a fitted effect of over 55% in size). A digest of the protocol: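 P450-Glo luminescent screen: recombinant CYP2D6 enzyme–proluciferin substrate mix preincubated with compound 10 min at room temperature, then NADPH regeneration added for 1 h at room temperature. Detection reagent added for 20 min; luciferin light read as relative luminescence units.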

In assay [10] the target is Guanidinoacetate N-methyltransferase (Homo sapiens) (UniProt Q14353). As to the kind of experiment: Confirmatory Screen for Target Class Profiling of Small Molecule Inhibitors of Methyltransferases (AID 1745852). For activity change, negative = inhibition: % is set by controls: 0 for no effect and ±100 for the full control effect. The conditions noted are these: activity change, negative = inhibition: at 57.3 µM (top of the series) unless noted.
In assay [11] the target is Nicotinamide N-methyltransferase (Homo sapiens) (UniProt P40261). The assay is described as above. To be noted: MTase-Glo luminescence, SAH detection, recombinant enzyme; measured here: NNMT max response; stronger effect = lower value.

Several values for one entry are separate records, joined by “and”; a condition that tells them apart may be missing. Identical values can stand only once. Inconclusive results are not listed. Activity calls are given as the source filed them. Unless noted, calls come from the whole dose curve; as a rule, active = well fitted curve in the direction sought with a large enough effect; inconclusive = small, poorly fitted or top-dose-only effect, or another doubt; inactive = no such curve, though single readings can be large; an effect the other way counts as inactive or inconclusive.

Chain of Nicotinamide N-methyltransferase (Homo sapiens) (P40261 whole entry, looked up): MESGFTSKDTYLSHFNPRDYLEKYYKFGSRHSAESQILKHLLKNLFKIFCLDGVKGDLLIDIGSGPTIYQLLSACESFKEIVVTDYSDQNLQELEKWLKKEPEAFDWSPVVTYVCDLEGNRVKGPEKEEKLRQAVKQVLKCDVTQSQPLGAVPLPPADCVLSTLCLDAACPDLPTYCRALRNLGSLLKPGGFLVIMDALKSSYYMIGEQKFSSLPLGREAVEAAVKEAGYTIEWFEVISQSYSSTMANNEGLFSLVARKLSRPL
Chain of Cytochrome P450 2D6 (Homo sapiens) (P10635 whole entry, looked up): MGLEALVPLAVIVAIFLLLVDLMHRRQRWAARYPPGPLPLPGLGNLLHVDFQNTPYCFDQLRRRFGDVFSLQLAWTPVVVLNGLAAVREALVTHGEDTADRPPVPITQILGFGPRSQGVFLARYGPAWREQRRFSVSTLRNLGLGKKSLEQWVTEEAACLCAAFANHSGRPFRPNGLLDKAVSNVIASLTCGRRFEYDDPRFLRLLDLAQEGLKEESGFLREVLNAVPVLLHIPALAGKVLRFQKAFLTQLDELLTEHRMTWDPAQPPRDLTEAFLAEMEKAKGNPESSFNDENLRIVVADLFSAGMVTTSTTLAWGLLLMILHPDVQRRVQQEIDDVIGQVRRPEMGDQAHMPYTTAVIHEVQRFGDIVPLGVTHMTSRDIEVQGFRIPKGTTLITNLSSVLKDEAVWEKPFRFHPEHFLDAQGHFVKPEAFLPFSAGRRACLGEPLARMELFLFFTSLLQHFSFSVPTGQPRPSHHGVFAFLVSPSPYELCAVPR

Regarding `C[C@H]1C/C=C/[C@H]2[C@@H]3O[C@]3(C)[C@@H](C)[C@H]3[C@H](Cc4ccccc4)NC(=O)[C@]32OC(=O)O/C=C/[C@@](C)(O)C1=O`, the results for the Potency (in [1]; in the assay with KB-3-1; in the assay on SKOV3) were 2240 nM (active), 563 nM (active) and 2000 nM (active), respectively. Also, the Potency entry in [2] and in assay [3] was “inactive” throughout.
Turning to `COc1cc2c(c(OC)c1OC)-c1ccc(SC)c(=O)cc1[C@@H](NC(C)=O)CC2`, the Potency in assay [1] is 231 nM (active); in assay [4] it was 0.0058 µM (active); in the assay on KB-3-1, 5.8 nM (active).
As to `C[C@H]1CCC/C=C/C2C[C@H](O)C[C@H]2[C@H](O)/C=C/C(=O)O1` (some centres undefined), the Potency in assay [5] is 146 nM (active); in assay [1] it was 184 nM (active); in assay [7] it was 1000 nM (active); in assay [4], 163 nM (active) and 417 nM (active); with CAOV3, 316 nM (active); in the assay on HeLa, 355 nM (active). Besides, the Potency with JEG-3 was 891 nM (active). Besides, the Potency result in assay [2], in assay [6] and in assay [3] was “inactive” each time. In addition, the Z-AUC was -0.883 (inactive) in assay [8], -1.19 in [8] (measured here: PEO1 parental Z-AUC) and -1.2 in [8] (measured here: PEO4 Z-AUC).
Consider `COC(=O)[C@]12CCCC(C)(C)C1CCc1cc(C(C)C)c(O)c(O)c12` (some centres undefined), for which the Potency entry (in assay [1]; with CAOV3; with HeLa; in the assay on JEG-3; with SKOV3) was “inactive” each time. In addition, the Potency in assay [2] was 4470 nM (active). In addition, in the assay on HACAT, the outcome is “inactive”.
Turning to `CN(C)[C@@H]1C(=O)C(C(N)=O)=C(O)[C@@]2(O)C(=O)C3=C(O)c4c(O)ccc(Cl)c4[C@@](C)(O)C3C[C@@H]12` (some centres undefined), the Potency entry (in assay [1]; in assay [2]; in [4]; in the assay with CAOV3; with HeLa; in the assay on JEG-3) was “inactive” in each case. In addition, the Potency result in the assay on SKOV3 was “inactive”. The max response with KB-3-1 is -13.4% (inactive). Further, the outcome in the assay on NIH3T3 is “inactive”.
As to `CC1=CC2/C=C(\C)CCCC(O)/C=C/C(=O)OC23C(=O)NC(CC(C)C)C3C1C` (centres undefined), the Potency entry (in assay [5]; in assay [1]; in assay [2]; in assay [4]; in the assay on CRL-7250; in the assay with CAOV3) was “inactive” throughout. For the same compound, the Potency entry in the assay with HeLa, in the assay with JEG-3 and in the assay with SKOV3 was “inactive” throughout.
Consider `CCCCN1[C@@H]2CC[C@H]1CC(OC(c1ccc(F)cc1)c1ccc(F)cc1)C2` (some centres undefined), for which the figures for the Potency in [1], in assay [9] and in assay [4] were 18400 nM (active), 169 nM (active) and 9.16 µM (active), respectively. The Potency entry (in assay [2]; in assay [3]; in the assay with HeLa; in the assay on JEG-3) was “inactive” each time. In assay [10], this compound returned an activity change, negative = inhibition of 0%. Also, the activity in assay [11] is -14%.
For `C[C@@]1(CO)[C@H](O)CC[C@@]2(C)[C@H]1CC[C@H]1C[C@@H]3C[C@@]12CC[C@]3(O)CO`, the Potency in assay [4] was 2.84 µM (active). For the same compound, the Potency result (in [3]; with CAOV3; in the assay on JEG-3) was “inactive” each time.
